# FH mod – Identification of activators of human fumarate hydratase by quantitative high-throughput screening; Fumarate hydratase, mitochondrial (Homo sapiens), P07954; FH coupled MDH/diaphorase resazurin fluorescence, 15 min; Potency, µM (titrated, usually from 79.9 µM), without a hit: at the top dose activity change, negative = inhibition, usual class: inhibitors; actives 0.22% (n = 54,000); AID 1347055, 2019; note: the screen sought activators but most active calls are inhibition curves; nearly all actives have a fitted effect of over 45% in size
# Target sequence (P07954 whole entry, looked up): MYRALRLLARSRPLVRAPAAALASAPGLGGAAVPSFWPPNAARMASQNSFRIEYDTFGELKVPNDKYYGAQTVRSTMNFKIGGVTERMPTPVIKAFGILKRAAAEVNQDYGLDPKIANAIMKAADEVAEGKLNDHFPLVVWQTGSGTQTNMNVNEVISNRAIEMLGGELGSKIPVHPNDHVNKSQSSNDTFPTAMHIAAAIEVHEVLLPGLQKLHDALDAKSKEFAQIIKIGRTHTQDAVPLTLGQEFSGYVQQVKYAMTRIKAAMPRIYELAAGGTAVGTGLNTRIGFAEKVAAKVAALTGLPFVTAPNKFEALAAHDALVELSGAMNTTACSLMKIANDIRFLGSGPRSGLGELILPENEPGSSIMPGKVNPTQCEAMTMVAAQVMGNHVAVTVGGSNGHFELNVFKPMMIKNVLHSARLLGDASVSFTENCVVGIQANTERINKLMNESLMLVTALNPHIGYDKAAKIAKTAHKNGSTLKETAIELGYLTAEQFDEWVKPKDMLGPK
# p53null 32C tox – kills p53 null cells at the permissive temperature; H1299-neo p53 null cells, ATP luminescence, 24 h, 32C; Potency, µM (highest dose often 46.1 µM), for the others: at the highest dose activity change, negative = cytotoxicity, actives largely listed as cytotoxic; actives 0.62% (n = 55,000); AID 903;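 note: 0% = DMSO only and -100% = full killing by 100 µM tamoxifen; nearly all actives have a fitted effect of over 55% in size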
#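 AC50 values derive from Hill modelling of qHTS concentration-response data (up to 46 uM) in H1299-neo cells. Cells were treated 24 h at 32C following overnight attachment at 37C; viability was read as cellular ATP.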
# p53null 39C tox – kills p53 null cells at the nonpermissive temperature; H1299 p53-null (neo) cells, 39C, ATPlite viability, 24 h; Potency, µM (top dose mostly 46.1 µM), without a hit: at the top dose activity, negative = cell killing, hits mostly cytotoxic; actives 0.97% (n = 55,000);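 note: 0% = DMSO only and -100% = full killing by 100 µM tamoxifen; nearly all actives have a fitted effect of over 50% in size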
#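 Concentration-response (up to 46 uM) was run for 24 h at the nonpermissive 39C on H1299-p53A138V or H1299-neo cells. ATP content was measured with ATPlite luminescence. AC50 values were Hill-modeled after normalizing between DMSO and 100 uM tamoxifen killing.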
# * marks the source's active call; other numbers are inactive results; ? = inconclusive; nt = no result shown; ! = not active in a repeat; [ ] = remark or other dose. Sampled rows, rich in hits. Any-hit rate of the full collection: about 1.2%. Calls come from the whole dose curve; as a rule, active = well fitted curve in the direction sought with a large enough effect; inconclusive = small, poorly fitted or top-dose-only effect, or another doubt; inactive = no such curve, though single readings can be large; an effect the other way counts as inactive or inconclusive. Unless noted, % is set by controls: 0 for no effect and ±100 for the full control effect; potency is the fitted concentration of half-maximal effect.
SMILES,FH mod,p53null 32C tox,p53null 39C tox
Cc1ccc(NC(=O)c2ccccc2O)cc1,nt,13µM*,10µM*
Cc1ccc(C)n1-c1ccccc1N,nt,13µM*,?
CC(C)c1ccc(NC(=O)C(c2ccccc2)N(C)C(=O)Cc2c[nH]c3ccccc23)cc1 (stereo unspecified),-25%,nt,nt
Cc1nnc(C(C)C)n1C1CC2CCC(C1)N2CCC(NC(=O)C1CCC(F)(F)CC1)c1ccccc1 (stereo unspecified),8%,nt,nt
CC/C=C\CC1C(CC(=O)O)CCC1OC1OC(CO)C(O)C(O)C1O (stereo unspecified),-1%[53.3 µM],nt,nt
O=C(Nc1ccc2nn(-c3ccccc3)nc2c1)c1ccco1,nt,-25%,-29%
COc1cc(-c2nc3cnccn3c2Nc2ccc(C(C)C)cc2)ccc1O,1%,?,16µM*
C#CC(=O)N(c1ccc(OC)cc1OC)C(C(=O)NCC(=O)OCC)c1cccs1 (stereo unspecified),-1%,nt,nt
Clc1cccc(-n2ncc3c(N4CCCCCC4)ncnc32)c1,-8%,?,-1%
O=C(Oc1ccc(Cl)cc1)c1cc(-c2ccc3c(c2)OCCO3)on1,0%,-19%,-32%
Cc1ccc(CNC(=O)CN2C(=O)CSc3ccc(S(=O)(=O)N4CCCC4)cc32)cc1,-14%,-10%,13µM*
Cc1ccc(NC(=O)c2ccc(-c3ccccc3)s2)cc1,-6%,-5%,-20%
COc1cc2c(cc1O)CC[C@H]1[C@@H]2CC[C@]2(C)[C@H](O)CC[C@@H]12,8%,nt,nt
CCOC(=O)c1cccc(NC(=O)c2cc3ccccn3n2)c1,nt,13µM*,10µM*
COc1ccc(C(=O)Nc2nc3c(s2)CCCC3)cc1Cl,?,-14%,?
Cc1cccc(NS(=O)(=O)c2ccc3[nH]c4c(c3c2)CCCCCC4)c1,?,65%,-9%
Cc1ccc(-c2cc(C(=O)NC(C)c3ccccc3)c3ccccc3n2)cc1C (stereo unspecified),2%,-13%,16%
Cc1ccc(O)c(NC(=O)c2noc3c2CCCC3)c1,nt,?,10µM*
COc1ccc(-n2ncc3c(NC(C)(C)CO)ncnc32)cc1,-7%,13µM*,?
CN(Cc1ccccc1)C(=O)c1cccc(NC(=O)c2nsc3ccccc23)c1,?,?,14µM*
COC(=O)c1c(SCC(=O)Nc2cc(F)ccc2F)[nH]c2ccc(C)cc2c1=O,-19%,?,?
COc1cc(/C=C(\C#N)C(=O)c2ccc(O)c(O)c2)cc(I)c1O,7.9µM*,nt,nt
CNC(=O)c1cc2ccccc2o1,nt,-8%,21%
NS(=O)(=O)OC[C@@H]1C[C@@H](n2ccc3c(N[C@H]4CCc5ccccc54)ncnc32)C[C@H]1O,2%[53.3 µM],nt,nt
CC1CC(=O)C2C(O)(C1)CC(O)C13OC1c1c(O)cccc1C(=O)C23O (stereo unspecified),4%[53.3 µM],nt,nt
SMILES,FH mod,p53null 32C tox,p53null 39C tox
CCS(=O)c1nc(-c2cccc(OCc3ccccc3)c2)cc(C(F)(F)F)n1 (stereo unspecified),-5%,nt,nt
COc1ccc(OC)c2sc(N3CCN(C(=O)C4CC4)CC3)nc12,15%,?,11%
Cc1cnc(-c2cc(N3CCN(C(=O)CCS(C)(=O)=O)CC3)ncc2Cl)c(C)c1,6%,nt,nt
CCOc1ccc(NC(=O)NCCN2CCN(c3cc(Cl)ccc3C)CC2)cc1,-28%,8%,-11%
CC(C)(C)c1cc(C(C)(C)C)c2oc(=O)c(-c3nc4ccc(C(=O)O)cc4[nH]3)cc2c1,28µM*,33%,1%
O=C(CSCc1cc(=O)c2ccccc2[nH]1)Nc1cccc(C(F)(F)F)c1,-2%,-8%,-5%
CC(C)COc1ccc(C(=O)Nc2onc3c2CCCC3)cc1,-30%,?,13µM*
CC(=O)O[C@@H]1C(O)C[C@@]2(C)C(CC[C@@H](C)C23Cc2c(O)cc4c(c2O3)CNC4=O)C1(C)C (stereo partly specified),-1%[53.3 µM],nt,nt
O=C(Nc1ccc(OC(F)(F)F)cc1)c1cc2ccccn2n1,16%,?,?
CCOC(=O)CNC(=O)N1CCN(c2nnc(C)c3c(C)n(-c4ccc(Cl)cc4)nc23)CC1,5%,1%,-12%
COc1ccc(/C=C\c2onc(C)c2S(=O)(=O)N2CCC(C(=O)Nc3ccc(Cl)cc3)CC2)cc1,-6%,-5%,10µM*
Cc1ccc(-n2ncc3c(N4CCCCCC4)ncnc32)cc1,-11%,3.2µM*,11%
COc1ccc(/C=C/C(=O)Nc2ccc3nc4c(c(Nc5ccc(OC)c(OC)c5)c3c2)CCCC4)cc1,-19%,13µM*,6.3µM*
Cc1cc(Nc2ccc(NC(=O)c3ccc(Nc4ccnc5ccccc45)cc3)cc2)nc(N)n1,0%,nt,nt
N#C/C(=C\c1ccc(-c2ccc(C(=O)O)cc2)o1)c1nc2ccccc2[nH]1,28µM*,-6%,-19%
Cc1ccc(OCCCn2c(CCNC(=O)C3CCCCC3)nc3ccccc32)c(C)c1,-13%,-7%,-3%
Cc1cccc(NC(c2cccc(Cl)c2)c2ccc3cccnc3c2O)n1 (stereo unspecified),-9%,?,2.5µM*
CC1OC(OC2C(OC3C(O[C@H]4CC[C@@]5(C)C(CC[C@]6(C)C5C(=O)C=C5C7CC(C)(C)CC(O)[C@]7(C)CC[C@]56C)C4(C)C)OC(C(=O)O)C(O)C3O)OCC(O)C2O)C(O)C(O)C1O (stereo partly specified),-1%[20.6 µM],nt,nt
C/C=C(/C)C(=O)OC1CC(C)(C)CC2C3=CCC4C5(C)CCC(OC6OC(C)C(OC7OC(C(=O)O)C(O)C(OC8OC(CO)C(O)C(O)C8OC8OC(CO)C(O)C(O)C8O)C7O)C(O)C6O)C(C)(C)C5CCC4(C)C3(C)C(OC(=O)/C=C/C=C/C=C/CCC)C(OC(C)=O)C12CO (stereo unspecified),1%[13.5 µM],nt,nt
O=C(Nc1ccccc1C(F)(F)F)c1cc2ccccn2n1,nt,7.9µM*,10µM*
O=C(O)c1ccncc1Nc1nn(CCN2CCC(F)(F)CC2)c2ccc(F)cc12,-15%,nt,nt
COc1ccccc1N1CCN(C(CNC(=O)C(=O)NCc2cccnc2)c2cccnc2)CC1 (stereo unspecified),-1%,?,20µM*
C=C[C@]1(C)C=C2CCC3C(C)(CCC[C@@]3(C)C(=O)O)C2CC1 (stereo partly specified),-2%[53.3 µM],nt,nt
Cc1ccn2c(Nc3ccc(C(C)C)cc3)c(-c3cccnc3)nc2c1,-17%,34%,21%
CCn1c(=O)cc(SCC(=O)Nc2ccc(C)c(F)c2)c2ccccc21,10%,6%,-13%
SMILES,FH mod,p53null 32C tox,p53null 39C tox
CCOc1ccc(CN2C(=O)C(=O)c3cccc(C)c32)cc1OC,-19%,-1%,20µM*
COC(=O)c1c(SCC(=O)Nc2cccc(C(F)(F)F)c2)[nH]c2ccccc2c1=O,-3%,?,3.2µM*
CCc1cc(CN2CC(C(=O)O)C2)sc1-c1noc(-c2ccc(Oc3ccccc3)cc2)n1,0%[53.3 µM],nt,nt
COc1cccc(-c2noc(-c3cc4ccccc4oc3=O)n2)c1OC,8%,-29%,-7%
CSc1ccc(-c2nnc(NC(=O)c3ccc4c(c3)OCCO4)o2)cc1,16%,-16%,?
CCCCN(C)CCCNC(=O)Cn1ncc2c3ccccc3n(Cc3ccccc3F)c2c1=O,-4%,9%,?
CCS(=O)(=O)c1ccc(OC)c(C(=O)OC)c1,-4%[53.3 µM],nt,nt
Fc1ccccc1Cc1cn2cc(-c3ccc(Cl)cc3)nc2s1,0%,?,?
COc1ccc(-c2ccccc2)cc1NS(=O)(=O)c1cc(Cl)cc(Cl)c1O,-11%[53.3 µM],nt,nt
